The source of these data is article PMC4336329 (PLoS ONE, 2015).

Out of some 310,000 compounds screened, about 14,000 (4.5%) showed an effect of 50% or more. Effects have a minus sign here. What follows is part of a selection rich in strong results, with near analogues and random picks from the rest.
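Note: peak tail current of the secondary pulse compared with the same well before compound.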

Sequence of human ether-à-go-go-related gene (hERG) potassium channel (Q12809 whole entry, looked up): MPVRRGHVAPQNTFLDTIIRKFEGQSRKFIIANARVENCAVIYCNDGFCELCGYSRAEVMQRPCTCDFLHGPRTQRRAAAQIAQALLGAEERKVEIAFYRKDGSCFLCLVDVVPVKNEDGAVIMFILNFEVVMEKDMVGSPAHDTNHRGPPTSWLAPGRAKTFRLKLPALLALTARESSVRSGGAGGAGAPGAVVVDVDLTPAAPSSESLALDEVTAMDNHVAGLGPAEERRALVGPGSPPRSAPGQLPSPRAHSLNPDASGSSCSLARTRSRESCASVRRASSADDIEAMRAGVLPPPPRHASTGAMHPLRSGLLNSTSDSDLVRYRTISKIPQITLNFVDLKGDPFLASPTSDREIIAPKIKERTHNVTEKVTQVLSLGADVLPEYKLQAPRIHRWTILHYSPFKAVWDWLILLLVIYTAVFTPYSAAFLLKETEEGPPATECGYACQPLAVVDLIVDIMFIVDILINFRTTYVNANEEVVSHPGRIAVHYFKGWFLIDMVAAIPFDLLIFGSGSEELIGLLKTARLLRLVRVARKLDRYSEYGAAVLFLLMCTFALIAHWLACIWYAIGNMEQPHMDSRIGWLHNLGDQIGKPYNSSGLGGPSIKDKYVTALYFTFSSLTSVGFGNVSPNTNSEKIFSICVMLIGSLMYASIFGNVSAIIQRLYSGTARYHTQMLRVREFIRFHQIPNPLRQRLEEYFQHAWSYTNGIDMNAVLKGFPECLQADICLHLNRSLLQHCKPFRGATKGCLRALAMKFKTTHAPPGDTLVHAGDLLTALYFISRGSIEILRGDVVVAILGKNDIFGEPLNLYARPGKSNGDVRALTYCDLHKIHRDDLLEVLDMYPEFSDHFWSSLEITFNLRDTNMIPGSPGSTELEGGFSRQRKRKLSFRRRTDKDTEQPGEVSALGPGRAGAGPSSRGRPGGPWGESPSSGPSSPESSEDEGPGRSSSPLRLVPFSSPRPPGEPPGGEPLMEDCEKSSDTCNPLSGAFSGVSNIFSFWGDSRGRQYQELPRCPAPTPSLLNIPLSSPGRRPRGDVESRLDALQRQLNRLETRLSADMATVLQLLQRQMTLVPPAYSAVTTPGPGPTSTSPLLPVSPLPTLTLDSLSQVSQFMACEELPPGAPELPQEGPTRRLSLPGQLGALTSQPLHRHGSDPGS

The assay concerns the target human ether-à-go-go-related gene (hERG) potassium channel (human, UniProt Q12809). The experiment in a line: primary screen, population patch clamp on CHO cells stably expressing hERG; higher = less effect of the substance.
For the compound `CC(=O)c1ccc(-n2cc(-c3ccc(C(C)(C)C)cc3)[n+]3c2SCCC3)cc1.[Br-]`, the “hERG current change (%, negative = inhibition) at 10uM” value is -30.1%.

In the case of `COC(=O)c1c(C(=O)OC)c(-c2ccc(Br)cc2)n2c1CS(=O)C2` (centres unmarked), the “hERG current change (%, negative = inhibition) at 10uM” value was -1.16%. As to `Fc1ccc(CN2CCN(C(c3ccccc3)c3ccccc3)CC2)cc1.O=C(O)C(=O)O`, the “hERG current change (%, negative = inhibition) at 10uM” value is on record as 15%.

Regarding `CN(C)CCCNC1=CC(=O)CC(c2ccccc2)C1` (centres unmarked), the “hERG current change (%, negative = inhibition) at 10uM” value is given as 3.58%. Next, `Cc1cc(NC(=O)c2noc3c2CCc2ccccc2-3)no1`: 11%. Turning to `Fc1ccc(N/N=C/c2ccncc2)c(F)c1`, the “hERG current change (%, negative = inhibition) at 10uM” value was -9.23%. Regarding `CN(Cc1ccccc1)S(=O)(=O)c1ccc(Cl)c(C(=O)NCc2ccncc2)c1`, the “hERG current change (%, negative = inhibition) at 10uM” value is listed as -55.8%. For `CCn1cc(CN2CCCC(C(=O)c3ccc(-c4ccccc4)c(F)c3)C2)cn1` (centres unmarked), the “hERG current change (%, negative = inhibition) at 10uM” value is listed as -57.6%. For `COc1ccc(-c2noc(CN3CCC(Cc4ccccc4)CC3)n2)cc1` the value was -8.3%. Regarding `CCN(CC(=O)NCc1ccc(F)cc1)C(=O)Cc1ccc(OC)cc1`, the “hERG current change (%, negative = inhibition) at 10uM” value is given as -63.5%. As to `O=C(NCc1ccc(Cl)cc1)C1CCC(CNc2c(N3CCOCC3)c(=O)c2=O)CC1` (centres unmarked), the “hERG current change (%, negative = inhibition) at 10uM” value turned out to be 14.9%. Regarding `Cc1cccc(C)c1NC(=O)CCS(=O)(=O)c1ccc(Br)cc1`, the “hERG current change (%, negative = inhibition) at 10uM” value is 31.2%. Next, `Nc1nc2c(nc(SCc3ccccc3Br)n2C2OC(CO)C(O)C2O)c(=O)[nH]1` (centres unmarked): 34.9%. For `CC(=O)c1ccc2c3c(cccc13)CC2` the value was 2.96%. For `CC(Oc1cccc(Cl)c1)C(=O)Nc1nc(-c2ccccn2)cs1` (centres unmarked) the value was 4.19%. Turning to `CC(C)C(=O)Nc1c2c(nc3c1CCC3)CCCC2`, the “hERG current change (%, negative = inhibition) at 10uM” value was 5.23%. Next, `COc1ccc(NC(=O)C2CCCN(C)C2)cc1OCC(C)C` (centres unmarked): -1.9%; `Cc1cccc(N(CC(O)CN2CCOCC2)S(=O)(=O)c2ccccc2)c1` (centres unmarked): -1.7%; `COc1cc([N+](=O)[O-])ccc1NC(=O)CN1CCN(C(=O)c2ccco2)CC1`: -78.4%. On to `O=C(c1nnc(Cc2ccc(Cl)cc2)o1)N1CCOCC1`, for which the “hERG current change (%, negative = inhibition) at 10uM” value was 10.7%. With `O=C(Nc1ccccc1)c1ccc(NCC2CCCO2)c([N+](=O)[O-])c1` (centres unmarked), the “hERG current change (%, negative = inhibition) at 10uM” value is -2.42%. Next, `O=C(C1=C[C@H](c2ccc3c(c2)OCO3)C[C@H](OCc2ccc(CO)cc2)O1)N1CCN(Cc2ccc3c(c2)OCO3)CC1`: -17.2%; `CCCN1CCC(=O)N([C@H](CSc2ccc(OC)cc2)c2ccccc2)CC1`: -76.5%; `O=C(CCNC(=O)Cn1ccc2ccccc2c1=O)NCCCN1CCN(c2ccccc2F)CC1`: 10.1%. For `COc1cccc(Nc2ncnc3sc(C)cc23)c1.Cl` the value was -8.64%. For `COc1cccc(CNC(=O)COc2cccc(-n3cnnn3)c2)c1` the value was -18.9%. In the case of `CC(/C=C/c1ccc2c(c1)OCO2)=N\NC(=O)c1ccccc1`, the “hERG current change (%, negative = inhibition) at 10uM” value is listed as 10.3%.

Turning to `Cc1ccc2nc(/C(C#N)=C\c3ccc(Oc4ccc([N+](=O)[O-])cn4)cc3)[nH]c2c1`, the “hERG current change (%, negative = inhibition) at 10uM” value is reported as 1.61%. For `COc1ccc(Cl)cc1C(=O)NCC(c1ccco1)N(C)C` (centres unmarked), the “hERG current change (%, negative = inhibition) at 10uM” value came out at -4.19%. For `C[C@]12CCC3C(CC[C@H]4CCCC[C@]34C)C1CC[C@@]2(O)CNCCO` (some centres unmarked) the value was 15.6%; for `CCOc1ccc(Nc2c3ccccc3nc3ccccc23)cc1`, -42.4%. For `Cc1ccc(OCCCC(=O)Nc2cc(Cl)ccc2-n2cncn2)cc1` the value was -22.4%; for `CCc1ccccc1N(CC(=O)NCc1ccco1)C(=O)CCC(=O)Nc1ccccn1`, -7.41%; for `O=C(CS(=O)(=O)c1ccccc1)N1CCN(c2ccccc2)CC1`, 2.36%. For `OCCC1CN(Cc2cccn2-c2nccs2)CCN1Cc1ccc(F)c(F)c1` (centres unmarked) the value was -80.7%; for `CC(C)Oc1ccc(S(=O)(=O)N2CCCCC2)cc1NC(=O)C1CSC2(C)CCC(=O)N12` (centres unmarked), -20.9%; for `CC(C)Oc1cccc(C(=O)C2CCCN(Cc3cccn3-c3ccccn3)C2)c1` (centres unmarked), -78.8%. `Cc1ccc(C(O)(C(=O)NNc2ccc3ccccc3[nH+]2)c2ccc(C)cc2)cc1.[Cl-]`: the “hERG current change (%, negative = inhibition) at 10uM” value worked out at 12.9%. For the compound `CCCC(=O)NCCc1nc2cc([N+](=O)[O-])ccc2n1C`, the “hERG current change (%, negative = inhibition) at 10uM” value is -16.4%. Take `C=CCNC(=O)C(C)Sc1ccc(Cl)cc1` (centres unmarked): the “hERG current change (%, negative = inhibition) at 10uM” value is recorded as 0.00948%. Next, `COC(=O)c1cc(NC(=O)CCc2c(C)nc3ncnn3c2C)cc(C(=O)OC)c1`: -36.1%; `CC(C)=CCN1CCN(Cc2nc(-c3ccc(F)cc3)cs2)CC1CCO` (centres unmarked): -69%.

In the case of `CSc1ccc2c(c1)C(N1CCN(C)CC1)Cc1ccc(F)cc1S2.O=C(O)/C=C\C(=O)O` (centres unmarked), the “hERG current change (%, negative = inhibition) at 10uM” value is -58.8%.

Consider `Cc1ccc(C(CNC(=O)c2ccco2)N2CCN(C)CC2)cc1` (centres unmarked), for which the “hERG current change (%, negative = inhibition) at 10uM” value worked out at -11.1%.
